This passage reports inhibition results from ChEMBL document CHEMBL4808148, “HDAC6 screening dataset using tau-based substrate in an enzymatic assay yields selective inhibitors and activators” (2021).

About 390 (7%) of roughly 5,600 compounds showed an effect of 50% or more. The list comes from a sample in which strong results are over-represented; it also holds similar structures and randomly drawn compounds. Starred links: 1 amine or outer side, 2 acyl side, 3 side chain; linkers in the order of their positions; H or OH if unused. Positions of bridges follow the written chain, without caps; N, C: chain ends. Non-standard residues stand in square brackets, D forms with d. Residues, ends and D or L forms follow the SMILES beside them. *: point of attachment. pTerphenylCO(4''-OnC5H11) = CCCCCOc1ccc(-c2ccc(-c3ccc(C(=O)*)cc3)cc2)cc1; Orn(4R-OH,5R-OH) = O=C([C@H](C[C@@H](O)[C@@H](O)N[*:3])N[*:1])[*:2]; hTyr(3S-OH,4S-OH) = N[C@H](C(=O)O)[C@H](O)[C@@H](O)c1ccc(O)cc1; Pro(3S-OH,4S-Me) = C[C@H]1CN[C@H](C(=O)O)[C@H]1O; Hyp = O=C(O)[C@@H]1C[C@@H](O)CN1

The target in this assay is T1, Protein deacetylase HDAC6 (Homo sapiens) (UniProt Q9UBN7).
T1 sequence (whole entry): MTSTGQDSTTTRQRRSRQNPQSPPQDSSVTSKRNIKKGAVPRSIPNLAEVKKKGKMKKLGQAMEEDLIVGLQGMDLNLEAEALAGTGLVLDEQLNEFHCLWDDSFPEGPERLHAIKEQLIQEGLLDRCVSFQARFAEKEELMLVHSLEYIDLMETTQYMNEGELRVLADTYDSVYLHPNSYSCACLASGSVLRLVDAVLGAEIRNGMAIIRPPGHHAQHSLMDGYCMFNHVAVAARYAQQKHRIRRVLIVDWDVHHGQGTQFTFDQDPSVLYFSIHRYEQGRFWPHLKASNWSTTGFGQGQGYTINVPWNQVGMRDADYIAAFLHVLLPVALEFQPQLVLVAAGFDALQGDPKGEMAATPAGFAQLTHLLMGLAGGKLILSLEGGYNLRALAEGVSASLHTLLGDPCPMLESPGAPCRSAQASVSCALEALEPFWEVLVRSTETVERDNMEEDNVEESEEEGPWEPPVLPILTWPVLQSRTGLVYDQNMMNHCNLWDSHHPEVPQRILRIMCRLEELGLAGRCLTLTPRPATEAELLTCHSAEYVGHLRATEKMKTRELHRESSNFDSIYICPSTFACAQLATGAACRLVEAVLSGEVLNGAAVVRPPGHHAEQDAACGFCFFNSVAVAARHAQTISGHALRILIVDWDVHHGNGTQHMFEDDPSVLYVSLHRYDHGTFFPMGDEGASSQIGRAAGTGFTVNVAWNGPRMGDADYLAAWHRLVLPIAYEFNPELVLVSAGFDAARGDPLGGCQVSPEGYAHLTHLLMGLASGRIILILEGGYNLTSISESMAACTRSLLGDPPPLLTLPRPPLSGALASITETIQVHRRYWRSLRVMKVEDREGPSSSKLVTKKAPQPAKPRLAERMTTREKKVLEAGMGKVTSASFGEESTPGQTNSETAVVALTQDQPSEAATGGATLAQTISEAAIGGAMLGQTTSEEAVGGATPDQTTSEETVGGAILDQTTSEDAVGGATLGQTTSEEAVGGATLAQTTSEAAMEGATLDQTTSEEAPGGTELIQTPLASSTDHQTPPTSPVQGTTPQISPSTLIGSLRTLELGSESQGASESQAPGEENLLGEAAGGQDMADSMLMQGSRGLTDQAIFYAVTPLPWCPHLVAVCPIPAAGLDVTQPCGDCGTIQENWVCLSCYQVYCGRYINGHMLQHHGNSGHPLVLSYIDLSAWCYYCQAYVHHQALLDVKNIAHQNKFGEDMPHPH
The following applies: at 10 µM.
In general, inhibition refers to the relative decrease from the control value, in per cent. On to `O=C(NCCN1CCC2(CC1)C(=O)NCN2c1cccc(F)c1)c1ccc(F)c(F)c1`, for which the inhibition stood at 7.38%.
The figure for `CCOC(=O)C1=C(N)Oc2ccc(Br)cc2[C@H]1[C@H](C#N)C(=O)OCC` is 52.9%; for `CCC(CC)n1ccc2c(C(=O)NCc3c(C)cc(C)[nH]c3=O)cc(C#N)cc21` it is 15.2%.
The figure for `NC(=O)NCCN1CCN(c2cccc(C(F)(F)F)c2)CC1` is 22%; for `CC1(CN)Cc2ccccc2C1` it is 0.58%; for `COc1cc(OC)c(/C=C/S(=O)(=O)Cc2ccc(OC)c(OP(=O)(O)O)c2)c(OC)c1` it is 6.33%.
Consider `O=C(O)CC1CC(c2ccccc2)=NO1` (stereo unspecified), for which the inhibition was found to be 32.1%.
`O=C1c2cc(Cl)ccc2OC2CCON12` (stereo unspecified): the inhibition is 8.29%.
For `Cc1ccc(C(=O)Nc2ccc(CN3CCN(C)CC3)c(C(F)(F)F)c2)cc1C#Cc1cnc2[nH]ncc2c1` the value was 69%; for `[O-][n+]1ccccc1S`, 22.8%.
The figure for `O=C(CCn1cnc2c(=O)[nH]cnc21)Nc1ccc(C(=O)O)cc1` is 11.5%; for `COc1cccc2c1c(O)c(C(=O)N(C)c1ccc(C(F)(F)F)cc1)c(=O)n2C` it is -4.13%; for `C=C1C[C@@]2(O)O[C@@]3(C[C@H]2C(C)C)[C@@H](C)CC[C@@H]13` it is 20.2%.
For `OCCN1CCN(CCCN2c3ccccc3Sc3ccc(C(F)(F)F)cc32)CC1` the value was 86.6%; for `O=C(OCC(COC(=O)c1cccnc1)(COC(=O)c1cccnc1)COC(=O)c1cccnc1)c1cccnc1`, 7.98%; for `Cc1oc(=O)oc1COC(=O)C1=C([C@H]2CCCO2)S[C@@H]2[C@@H]([C@@H](C)O)C(=O)N12`, 31.1%.
As for `CCCCCOc1ccc(-c2ccc(-c3ccc(C(=O)N[C@H]4C[C@@H](O)[C@@H](O)NC(=O)[C@@H]5[C@@H](O)[C@@H](C)CN5C(=O)[C@H]([C@@H](C)O)NC(=O)[C@H]([C@H](O)[C@@H](O)c5ccc(O)cc5)NC(=O)[C@@H]5C[C@@H](O)CN5C(=O)[C@H]([C@@H](C)O)NC4=O)cc3)cc2)cc1` ({pTerphenylCO(4''-OnC5H11)}-[Orn(4R-OH,5R-OH)]T[Hyp][hTyr(3S-OH,4S-OH)]T[Pro(3S-OH,4S-Me)]; lactam 1-C), the inhibition was 16.9%.
The figure for `O=C(N[C@H]1CN2CCC1CC2)c1c[nH]c2ccsc2c1=O` is 10.3%.
In the case of `CN1CC[C@@]2(C)c3cc(O)ccc3N(C)[C@H]12`, the inhibition was 6.94%.
For `CN1C[C@@H]2CN(c3ccc(-c4ccccc4)nn3)C[C@@H]2C1` the value was 10.2%; for `O=C(O)CNC(=O)c1c(O)c2ccccc2n(Cc2ccccc2)c1=O`, 81.7%.
With `O=C(O)c1ccc(N2N=C(Cc3ccccc3)/C(=C\c3ccc(-c4ccccc4F)o3)C2=O)cc1`, the inhibition is 5.2%.
For the molecule `CC(=O)Nc1ccc(Cc2ccc(NC(C)=O)cc2)cc1`, the inhibition came out at 37.1%.
In the case of `Cc1ccnc2c1CCCC2C(N)=S` (stereo unspecified), the inhibition stood at -0.81%.
The figure for `CC(C)(C)Nc1nc(Nc2ccc(C(N)=O)cc2)cc(N)c1C#N` is 26.8%.
For `C[C@H](N)C(=O)N[C@@H](CCC(N)=O)C(=O)O` (H-Ala-Gln-OH) the value was -3.39%.
For `O=C(O)c1ccccc1S` the value was 17.6%.
Regarding `CC(C)(C)c1ccc(O)cc1`, the inhibition is 17.6%.
The figure for `CS(=O)(=O)c1ccc(Cn2c3c(c4cc(F)cc(F)c42)CCCC3CC(=O)O)cc1` (stereo unspecified) is -7.09%.
The figure for `CN(C)c1ccc(C(=O)NCCCCCCC(=O)NO)cc1` is 102%.
For `CC(=O)NCCNc1cc(Cl)nn2c(-c3cccc(S(=O)(=O)N(C)C)c3)c(C)nc12` the value was 15.6%.
Turning to `Cc1ccccc1N1CCN(S(=O)(=O)CC23CCC(C[C@@H]2NC(=O)[C@@H](N)CCS(C)(=O)=O)C3(C)C)CC1` (stereo partly specified), the inhibition is 2.99%.
For `C#Cc1cncc([C@@H]2CCCN2C)c1` the value was 18.9%; for `N=C(Nc1ccccc1)c1cccs1`, 37.1%; for `CC(C)Cc1ccc(C(C)C(=O)NCCO)cc1` (stereo unspecified), 5.6%.
On to `COC(=O)C[C@@](O)(CCC(C)(C)O)C(=O)O[C@@H]1C(OC)=C[C@]23CCCN2CCc2cc4c(cc2[C@@H]13)OCO4`, for which the inhibition was -1.89%.
The figure for `Cc1cc(/C=C2\SC(=O)N(c3ccccc3)C2=O)c(C)n1-c1cccnc1` is 96.7%; for `CCOC(=O)[C@H](Cc1ccc([N+](=O)[O-])cc1)NC(=O)c1ccccc1` it is 14.4%.
As to `Nc1ccn([C@H]2CO[C@@H](CO)S2)c(=O)n1`, the inhibition came to 9.97%.
The figure for `CCCCN(CC)c1c([N+](=O)[O-])cc(C(F)(F)F)cc1[N+](=O)[O-]` is 10.6%; for `CC(C)Nc1nc2cc(Cl)c(Cl)cc2n1[C@H]1O[C@@H](CO)[C@H](O)[C@@H]1O` it is 82.2%.
The figure for `CC(C)OC(=O)CNC(=O)[C@H](CS)NC(=O)CC[C@H](N)C(=O)O` is 45.1%; for `Nc1c(CC(=O)O)cccc1C(=O)c1ccccc1` it is 0.48%; for `c1ccc(-c2cnn3cc(-c4ccc(OCCN5CCOCC5)cc4)cnc23)cc1` it is 92.3%.
On to `CC1(C)CCC(C)(C)c2cc(C#Cc3ccc(C(=O)O)cc3)ccc21`, for which the inhibition turned out to be -3.59%.
For `CCS(=O)(=O)N(Cc1cccnc1)c1cccc(-c2ccc(C#N)cc2)c1` the value was 17%.
